Measurements from ChEMBL document CHEMBL1157539, “Thousands of chemical starting points for antimalarial lead identification” (Nature, 2010).

Columns and labels:
Type in all cases: functional
Plasmodium falciparum [1] = experiment: GSK_TCMDC: Inhibition of Plasmodium falciparum 3D7 in whole red blood cells, using parasite LDH activity as an index of growth. Test compounds present at 2uM
Plasmodium falciparum [2] = experiment: GSK_TCMDC: Inhibition of Plasmodium falciparum Dd2 in whole red blood cells, using parasite LDH activity as an index of growth. Test compounds present at 2uM
HepG2 = experiment: GSK_TCMDC: Percent inhibition of human HepG2 cell line. Test compounds present at 10uM.

Compound | Inhibition (Plasmodium falciparum [1]) [%] | Inhibition (Plasmodium falciparum [2]) [%] | Inhibition (HepG2) [%]
CN1CCN(c2ccc(-c3cccc(NC(=O)c4ccc5ccccc5c4)c3)nn2)CC1 | 94 | 26 | 17
CS(=O)(=O)CCNCc1ccc(-c2cc3c(Nc4ccc(OCc5cccc(F)c5)c(Cl)c4)ncnc3s2)[nH]1 | 99 | 95 | 5
COc1ccc2nccc([C@@H](O)CN3CCC(NC(=O)c4ccc(Oc5ccccc5)cc4)CC3)c2c1 | 82 | 13 | 39
Cn1nc(-c2ccc(CN[C@@H]3CCc4ccc(O)cc43)cc2)c2cnc(NCCCN3CCCC3)nc21 | 100 | 61 | 8
COc1ccc(NS(=O)(=O)c2ccccc2Br)cc1N1CCN(C)CC1.Cl | 94 | 3 | 2
COc1ccc2c(c1)ncn2-c1cc(OCc2ccncc2Br)c(C(N)=O)s1 | 95 | 50 | 14
COc1cccc(COCC(O)CN(CCc2ccccn2)C(=O)c2ccccc2F)c1 (centres undefined) | 97 | 30 | 61
CC(C)c1nc2c(N)nc(N)nc2nc1N | 84 | 0 | 64
CC(C)(C)C(=O)Nc1ccc(N2CCN(C(c3ccccc3)c3ccccc3)CC2)c(Cl)c1 | 92 | 94 | 0
CC(C)COc1ccc2ccccc2c1CNCCCCCCNCc1c(OCC(C)C)ccc2ccccc12.CS(=O)(=O)O | 90 | 95 | 99
COc1ccc(CNCCCCCCCNCc2ccc(Cl)c(Cl)c2)cc1Cl | 90 | 18 | 27
CC(C)(C)c1ccc(CN2CCCCC(NC(=O)c3cc(-c4ccccc4Cl)cs3)C2)cc1.O=C(O)C(F)(F)F (centres undefined) | 100 | 98 | 3
CC(C)C(C(=O)Nc1ccc2c(c1)OCO2)c1ccc(Cl)cc1 (centres undefined) | 98 | 89 | 25
C=CCc1cc(Br)ccc1OCCCOc1c(C)nc(N)nc1N.Cl | 94 | 96 | 56
FC(F)(F)c1ccc2[nH]c(-c3cccc(-c4cccc(CN5CCN(c6ccncc6)CC5)c4)c3)nc2c1.O=C(O)C(F)(F)F | 100 | 99 | 93
CC1CN(S(=O)(=O)c2ccc(NC(=O)c3cc(-c4ccccc4O)n[nH]3)cc2)CC(C)O1 (centres undefined) | 97 | 93 | 21
CN(C)Cc1ccc(O)c(-c2ccc(C(C)(C)C)cc2)n1.Cl | 86 | 25 | 0
O=C(NCc1cccc2ccccc12)C(c1cc2ccccc2o1)N1CCN(C(c2ccccc2)c2ccccc2)CC1 (centres undefined) | 99 | 90 | 0
Cc1cc(F)ccc1-c1nc(NCCCN2CCCC2=O)nc2c1ccc(=O)n2-c1c(F)cccc1F | 88 | 80 | 0
CCCOc1ccc(C=C(CC(=O)O)c2nc3ccccc3s2)cc1OCC | 89 | 84 | 7
COc1ccc(CCCCN2C(=O)C(c3ccccc3)(c3ccccc3)N=C2N)cc1.O=C(O)C(F)(F)F | 97 | 95 | 40

Compound | Inhibition (Plasmodium falciparum [1]) [%] | Inhibition (Plasmodium falciparum [2]) [%] | Inhibition (HepG2) [%]
CC1CCN(C(=O)[C@H](Cc2c[nH]c3ccccc23)NS(=O)(=O)c2ccc(Cl)cc2)CC1 | 100 | 99 | 0
CCN(CC)CCOc1ccc(C(O)(C#CC(O)(c2ccc(OCCN(CC)CC)cc2)c2ccc([N+](=O)[O-])cc2)c2ccc([N+](=O)[O-])cc2)cc1 (centres undefined) | 98 | 97 | 55
NC(=O)Nc1ccc2c(Nc3ccc(OCc4ccccc4)cc3)ncnc2c1 | 84 | 20 | 0
Cl.Nc1nc(Nc2cccc(O)c2)nc2ccccc12 | 96 | 79 | 25
CNC(=O)C1Cc2c([nH]c3ccc(Br)cc23)C2(CCN(CCc3ccccc3)CC2)N1 (centres undefined) | 100 | 60 | 15
COc1cc(Nc2ncnc3cc(OC)c(OC)cc23)cc([N+](=O)[O-])c1.Cl | 97 | 6 | 8
COc1ccc2c(NN=Cc3ccccc3)ccnc2c1 | 100 | 98 | 18
NC(=O)C1CCN(Cc2ccc(-c3ccc(-c4nc5cc(F)ccc5[nH]4)cc3)cc2)CC1.O=C(O)C(F)(F)F | 100 | 100 | 12
O=C(c1ccc(-c2ccccn2)s1)N1CCc2cc3nccc(N4CCN5CCC[C@H]5C4)c3cc21 | 96 | 49 | 0
COc1ccc2ncc(C#N)c(CCN3C4CCC3CC(NCc3ccc5c(n3)NC(=O)CS5)C4)c2c1.Cl (centres undefined) | 95 | 27 | 6
COc1ccc(-c2cccc(NC(=O)c3cccc(Cl)c3)c2)cc1CN(C)CCN(C)C.O=C(O)C(F)(F)F | 100 | 73 | 32
Cn1nc(C(F)(F)F)c(-c2ccc(Br)cc2)c1NC(=O)Nc1ccc(F)cc1F | 99 | 99 | 16
Cl.Fc1cc(Cl)ccc1Nc1ccnc(Nc2ccc3cn[nH]c3c2)n1 | 97 | 56 | 8
Cc1cc(N(C)C2CCN(CC3CCCCC3)C2)nc(Nc2ccc(Br)cc2)n1 (centres undefined) | 98 | 38 | 14
CC(C)Oc1ccc2c(c1)OC(c1ccccc1)(C(F)(F)F)NC2=O (centres undefined) | 100 | 98 | 0
O=C(NCc1ccc(Cl)c(Cl)c1)c1cccc(C2CCCN(Cc3ccc4[nH]cnc4c3)C2)c1 (centres undefined) | 95 | 30 | 3
CC(=O)c1ccc(-c2ccccc2)s1 | 92 | 2 | 0
COc1ccc2nccc([C@@H](O)CN3CCC(NCc4ccc5cccc(O)c5n4)CC3)c2n1.CS(=O)(=O)O | 94 | 13 | 8
Cn1cc(-c2ccccc2C(=O)O)c(=O)c2cc(Cl)ccc21 | 89 | 0 | 16
CC(COc1ccc2c(c1)OC(C)(C)CC2c1ccccc1)NCC(O)c1cccc(Cl)c1.Cl (centres undefined) | 98 | 96 | 1
CCN(c1ccccc1)S(=O)(=O)c1ccc(NC(=O)c2cc(-c3cc(C)ccc3O)n[nH]2)cc1 | 99 | 55 | 49

Compound | Inhibition (Plasmodium falciparum [1]) [%] | Inhibition (Plasmodium falciparum [2]) [%] | Inhibition (HepG2) [%]
COc1ccc2nccc([C@@H](O)CN3CCC(NCc4cc5c(F)ccc(F)c5[nH]4)CC3)c2c1.O=C(O)C(=O)O | 100 | 67 | 29
CCN(CCCN1CCCCC1)c1nc(C)cc(Nc2ccc(Cl)cc2)n1 | 98 | 92 | 30
COC(=O)c1ccc2c(c1)nc(Nc1cccc(F)c1)n2CC(O)c1ccccn1 (centres undefined) | 99 | 96 | 0
CC(C)CN1CCCN(Cc2cccc(NC(=O)c3cc4ccccc4s3)c2)CC1.O=C(O)C(F)(F)F | 87 | 6 | 5
O=C(CN1CCN(C(=O)c2ccco2)CC1)Nc1ccccc1Br | 97 | 96 | 15
CCCc1nc2c(N3CC(NC(=O)/C=C/c4ccccc4)C3)cccc2n1C1CC1 | 83 | 68 | 1
CC(C)(C)c1ccc(C(=O)Nc2ccc(NC(=O)c3ccc([N+](=O)[O-])o3)cc2)cc1 | 81 | 4 | 0
CC1CN(C(=O)c2sc3ccccc3c2Cl)CC(C)O1 (centres undefined) | 100 | 98 | 0
O=C(O)C(F)(F)F.c1ccc(CN2CCC(NCc3ccc(-c4cccc(CNC5CCCC5)c4)cc3)CC2)cc1 | 100 | 100 | 55
CC(=O)Nc1cc(C(=O)Nc2ccc(C3=NCCN3)cc2)ccc1C(=O)Nc1ccc(C2=NCCN2)cc1.Cl | 96 | 92 | 12
OC(CNc1ccnc(Nc2cccc(Cl)c2)n1)c1cccc(C(F)(F)F)c1 (centres undefined) | 100 | 98 | 11
CC(=O)c1cccc2cc(C(=O)NC3CCC(CCN4CCc5ccc(C#N)cc5C4)CC3)[nH]c12.Cl (centres undefined) | 100 | 17 | 12
CN1N=C2c3ccccc3CCC2C1c1ccc(C#N)cc1 (centres undefined) | 95 | 85 | 0
O=C(Nc1cccc(CN2CCCN(Cc3ccc(O)cc3)CC2)c1)c1ccc2ccccc2n1.O=C(O)C(F)(F)F | 90 | 22 | 13
COCCN1CCN(Cc2cccc(-c3ccc(-c4nc5ccccc5[nH]4)cc3)c2)CC1.O=C(O)C(F)(F)F | 100 | 50 | 9
CN1CCN(Cc2nc(-c3ccc4c(Nc5ccc(F)c(O)c5)ccnc4c3)cs2)CC1 | 100 | 100 | 0
CCC(C)C#Cc1c(C)nc(N)nc1N (centres undefined) | 96 | 0 | 53
Cc1cc(C2CCN(CCCCNC(=O)c3ccc(-c4ccc(C(F)(F)F)cc4)cc3)CC2)c(C)cc1OCC(N)=O | 91 | 44 | 34
O=C(N[C@@H](CC1CCCCC1)C(=O)NCCc1ccc(Cl)c(Cl)c1)c1ccc(O)c(-c2ccc(Cl)c(Cl)c2)c1 | 100 | 99 | 0
NCC1CCCN1Cc1ccc(-c2ccc(-c3nc4cc(C(F)(F)F)ccc4[nH]3)s2)cc1.O=C(O)C(F)(F)F (centres undefined) | 100 | 97 | 31
COc1ccc(C(=O)N2CCN(c3ccc([N+](=O)[O-])c(NC4CC4)c3)CC2)cc1Br | 99 | 68 | 6
